In the antibiotic and cytotoxicity screens of Wong et al. (2023):
Hit rate of the full screen: of about 39,000 compounds, about 3,300 (8.5%) were called active. What follows is part of a selection rich in actives, with near analogues and random picks from the rest.

These compounds were tested on HepG2 (assay: cytotoxicity call (relative viability < 0.9)). Settings: 10 µM.

Compound | cytotoxicity call
CC(C)NC(=O)N(C)C[C@@H]1Oc2c(NC(=O)Nc3ccc4c(c3)OCO4)cccc2C(=O)N([C@H](C)CO)C[C@H]1C | inactive
COc1ccc(S(=O)(=O)Nc2ccc3c(c2)C(=O)N([C@H](C)CO)C[C@@H](C)[C@@H](CN(C)CC2CCCCC2)OCCCC[C@H](C)O3)cc1 | inactive
O=C(CCCCCCC(=O)Nc1ccc([C@H]2C[C@H](c3ccccc3)O[C@H](c3ccccc3)O2)cc1)NO | inactive
Clc1ccc2c(c1)C(N1CCNCC1)=Nc1ccccc1O2 | active
CCCN(C)C[C@H]1OCCCC[C@@H](C)Oc2ccc(NC(=O)NC3CCCCC3)cc2C(=O)N([C@@H](C)CO)C[C@H]1C | inactive
C[C@@H]1CCCCO[C@@H](CN(C)C(=O)Cc2ccccc2)[C@@H](C)CN([C@H](C)CO)C(=O)c2cc(NC(=O)Nc3ccc4c(c3)OCO4)ccc2O1 | inactive
Cc1noc(C)c1NC(=O)N(C)C[C@H]1Oc2ccc(NS(C)(=O)=O)cc2C(=O)N([C@H](C)CO)C[C@H]1C | inactive
C#CCSC1=N[C@@]2(COCc3ccc(OC)cc3)Oc3ccccc3[C@H]([C@H]2CO[Si](C)(C)C(C)(C)C)N1C(=O)c1ccccc1 | inactive
C[C@H](CO)N1C[C@H](C)[C@@H](CN(C)Cc2ccccc2)Oc2ccc(NC(=O)CCCCCC(=O)Nc3ccccc3N)cc2C1=O | inactive
CC(C)Cn1cnc2ccccc21 | inactive
O=C(C[C@@H]1CC[C@@H]2[C@H](COC[C@@H](O)CN2C(=O)c2ccc(F)cc2)O1)NCCCN1CCOCC1 | inactive
C[C@H](CO)N1C[C@H](C)[C@H](CN(C)C(=O)Nc2ccc(C(F)(F)F)cc2)Oc2ccc(NC(=O)CCCCCC(=O)Nc3ccccc3N)cc2C1=O | active
COc1ccc(NC(=O)N(C)C[C@H]2OCCCC[C@@H](C)Oc3ccc(NS(=O)(=O)c4c(C)noc4C)cc3C(=O)N([C@H](C)CO)C[C@@H]2C)cc1 | inactive
C[C@@H]1CCCCO[C@H](CN(C)Cc2ccc(C(=O)O)cc2)[C@H](C)CN([C@@H](C)CO)C(=O)c2cc(NC(=O)NC3CCCCC3)ccc2O1 | inactive
OCCc1ccc(O)c(O[C@H]2O[C@@H](CO)[C@@H](O)[C@@H](O)[C@@H]2O)c1 | inactive
O=C(C[C@H]1CC[C@H]2[C@@H](COC[C@@H](O)CN2C(=O)Nc2ccc(Cl)c(Cl)c2)O1)NCc1ccc(Cl)c(Cl)c1 | active
CO[C@@H]1CN(C)C(=O)c2ccc(NS(C)(=O)=O)cc2OC[C@H](C)N(C(=O)C2CCCCC2)C[C@H]1C | inactive
COc1ccc([N+](=O)[O-])cc1CNCCO | inactive
COc1ccc(C2Sc3ccccc3N(CCN(C)C)C(=O)C2OC(C)=O)cc1.Cl (stereo unspecified) | inactive
C[C@@H]1CCCCO[C@@H](CN(C)Cc2ccccc2)[C@@H](C)CN([C@@H](C)CO)C(=O)c2cc(NC(=O)Nc3ccc(C(F)(F)F)cc3)ccc2O1 | active
O=C(O)C=CC(=O)O.OCCOCCN1CCN(C2=Nc3ccccc3Sc3ccccc32)CC1 | inactive

Compound | cytotoxicity call
C[C@H](CO)N1C[C@H](C)[C@H](CN(C)Cc2ccc3c(c2)OCO3)OCCCC[C@H](C)Oc2ccc(NC(=O)Nc3ccc(C(F)(F)F)cc3)cc2C1=O | active
C[C@@H]1CN([C@H](C)CO)C(=O)c2cc(NC(=O)Cc3ccccc3)ccc2O[C@@H](C)CCCCO[C@@H]1CN(C)C(=O)CCC(F)(F)F | inactive
C[C@@H]1CN([C@H](C)CO)C(=O)c2cc(NS(=O)(=O)c3cccs3)ccc2O[C@@H](C)CCCCO[C@H]1CN(C)Cc1ccc2c(c1)OCO2 | inactive
N[C@@H](Cn1ccc(=O)c(O)c1)C(=O)O | inactive
CC(=O)OCC(=O)C1(O)CCC2C3CCC4=CC(=O)CCC4(C)C3C(O)CC21C (stereo unspecified) | inactive
C[C@@H]1CCCCO[C@@H](CN(C)Cc2ccc(C(F)(F)F)cc2)[C@H](C)CN([C@H](C)CO)C(=O)c2cc(NS(=O)(=O)c3ccccc3)ccc2O1 | inactive
c1ccc(-c2nc(-c3cccs3)[nH]c2-c2ccccc2)cc1 | inactive
Cc1ccc(S(=O)(=O)NCC[C@@H]2CC[C@H](NS(=O)(=O)c3ccccc3Cl)[C@@H](CO)O2)cc1 | inactive
O=C(C[C@H]1CC[C@@H]2[C@H](COC[C@H](O)CN2S(=O)(=O)c2cccc(Cl)c2)O1)NC1Cc2ccccc2C1 | inactive
C[C@H]1CN([C@@H](C)CO)C(=O)c2cccc(NC(=O)c3ccc(-c4nccs4)cc3)c2O[C@@H]1CN(C)S(=O)(=O)c1cn(C)cn1 | inactive
COc1cccc(S(=O)(=O)N2C[C@@H](O)COC[C@H]3O[C@@H](CC(=O)N4CCN(c5ccccc5)CC4)CC[C@@H]32)c1 | inactive
CC(C)(C)[S@@](=O)N1Cc2cc(C(=O)N[C@H]3CCN(Cc4ccccc4)C3)nc(-c3cccc(-c4cccnc4)c3)c2[C@H]1CCO | inactive
C[C@H]1CN([C@@H](C)CO)C(=O)c2cc(NC(=O)Cc3ccccc3)ccc2O[C@@H]1CN(C)C(=O)Nc1ccc(C(F)(F)F)cc1 | inactive
O=C(C[C@@H]1CC[C@@H](NC(=O)CN2CCOCC2)[C@H](CO)O1)NCCc1ccccc1 | inactive
C=C(NC(=O)C(=C)NC(=O)c1csc(C2=N[C@@H]3c4csc(n4)[C@@H]4NC(=O)c5csc(n5)[C@H](C(C)(O)[C@@H](C)O)NC(=O)[C@H]5CSC(=N5)/C(=C/C)NC(=O)[C@H]([C@@H](C)O)NC(=O)c5csc(n5)[C@]3(CC2)NC(=O)[C@@H](C)NC(=O)C(=C)NC(=O)[C@@H](C)NC(=O)[C@@H]([C@H](C)CC)N[C@H]2C=Cc3c([C@@H](C)O)cc(nc3[C@@H]2O)C(=O)O[C@H]4C)n1)C(N)=O (stereo partly specified) | inactive
COc1ccc2c3c([nH]c2c1)[C@@H](CO)N(C[C@]13CN(C1)S(=O)(=O)c1cn(cn1)C)C(=O)Nc1ccc(cc1)F | inactive
O=C(CN1CCOCC1)NCC[C@H]1CC[C@H](NC(=O)Nc2ccccc2)[C@@H](CO)O1 | inactive
Cc1ccc(S(=O)(=O)Nc2ccc3c(c2)C(=O)N([C@@H](C)CO)C[C@@H](C)[C@H](CN(C)C(=O)Nc2ccc(C(F)(F)F)cc2)OCCCC[C@@H](C)O3)cc1 | inactive
C[C@H](CO)N1C[C@H](C)[C@@H](CN(C)C(=O)Nc2cccc(Oc3ccccn3)c2)OCc2cnnn2CCCC1=O | inactive
COc1ccc(CN(C)C[C@@H]2OCCCC[C@H](C)Oc3ccc(NC(=O)Nc4ccc(C(F)(F)F)cc4)cc3C(=O)N([C@@H](C)CO)C[C@H]2C)cc1 | active
C[C@@H]1CCCCO[C@@H](CN(C)CC2CCCCC2)[C@@H](C)CN([C@@H](C)CO)C(=O)c2cc(N(C)C)ccc2O1 | inactive

Compound | cytotoxicity call
C[C@@H]1CCCCO[C@@H](CN(C)S(=O)(=O)c2ccc(Cl)cc2)[C@@H](C)CN([C@@H](C)CO)C(=O)c2cc(NC(=O)C3CCCCC3)ccc2O1 | inactive
CN(C)C(=O)c1ccc(-c2cccc(-c3nc(C(=O)NC4CCC4)cc4c3[C@@H](CCO)N([S@](=O)C(C)(C)C)C4)c2)cc1 | inactive
Cc1ccc(S(=O)(=O)Nc2ccc3c(c2)C(=O)N([C@@H](C)CO)C[C@H](C)[C@@H](CN(C)C(=O)Nc2ccc(C(F)(F)F)cc2)OCCCC[C@H](C)O3)cc1 | active
C[C@@H]1CN([C@H](C)CO)C(=O)Cc2cc(NC(=O)Nc3cccc4ccccc34)ccc2O[C@@H]1CN(C)Cc1ccncc1 | active
O=C(OC1Cc2c(O)cc(O)cc2OC1c1cc(O)c(=O)c2c(O)c(O)cc(C3Oc4cc(O)cc(O)c4CC3O)c2c1)c1cc(O)c(O)c(O)c1 (stereo unspecified) | inactive
N=C(N)NCCCCNC(=N)N | active
COc1ccc(S(=O)(=O)Nc2cccc3c2O[C@@H](CN(C)C(=O)Nc2cccc4ccccc24)[C@H](C)CN([C@@H](C)CO)C3=O)cc1 | active
C[C@@H]1CN([C@H](C)CO)C(=O)c2cc(NC(=O)Cn3cnnn3)ccc2O[C@@H]1CN(C)C(=O)Nc1ccc(F)cc1 | inactive
COC(=O)Cc1c(C)[nH]c2ncnn2c1=O | inactive
NC1(C#Cc2cncc(C(=O)N3CCOCC3)c2)CCCCC1 | inactive
C[C@@H]1CCCCO[C@@H](CN(C)Cc2ccc3c(c2)OCO3)[C@@H](C)CN([C@@H](C)CO)C(=O)c2cc(NC(=O)C3CCCCC3)ccc2O1 | inactive
CN1C[C@@H]2CN(C(=O)[C@H]3CCOC3)C[C@H]2C1=O | inactive
CN1CCN(C(=O)C[C@H]2CC[C@H]3[C@@H](COc4ccc(NC(=O)c5cccs5)cc4C(=O)N3C)O2)CC1 | inactive
C[C@H]1CN([C@@H](C)CO)C(=O)c2cc(NC(=O)Cc3cn(C)c4ccccc34)ccc2O[C@H]1CN(C)Cc1ccc(Oc2ccccc2)cc1 | inactive
C[C@@H]1CN([C@H](C)CO)C(=O)c2cc(NC(=O)CCC(F)(F)F)ccc2O[C@@H](C)CCCCO[C@H]1CN(C)C(=O)C1CCCCC1 | inactive
C[C@H](NC(=O)[C@H]1N[C@H]2c3ccc(-c4ccc(C(=O)N(C)C)cc4)c(=O)n3C[C@H]2[C@@H]1CO)c1ccccc1 | inactive
COC(=O)Cc1csc(CC(N)=O)n1 | active
NCCCC[C@H](NC(=O)[C@@H]1CCCN1C(=O)[C@@H]1CSSC[C@H](N)C(=O)N[C@@H](Cc2ccc(O)cc2)C(=O)N[C@@H](Cc2ccccc2)C(=O)N[C@@H](CCC(N)=O)C(=O)N[C@@H](CC(N)=O)C(=O)N1)C(=O)NCC(N)=O | inactive
C[C@@H]1CCCCO[C@H](CN(C)C(=O)Nc2ccc(C(F)(F)F)cc2)[C@H](C)CN([C@@H](C)CO)C(=O)c2cc(NC(=O)C3CCCCC3)ccc2O1 | inactive
